Results reported in PubChem BioAssay AID624126 (The Scripps Research Institute Molecular Screening Center, 2012).
The whole screen tested about 360,000 compounds, of which about 1,400 (0.39%) were called active.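 The calls were made as follows: active = activation above its plate's cutoff, the mean activation of sample wells plus 3 SD; inactive = the rest.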 This excerpt belongs to a sample that is enriched for actives.

The molecules below were run against Muscarinic acetylcholine receptor M4 (Homo sapiens) (UniProt P08173) (assay: CHRM4 PAMs potentiating acetylcholine calcium signal – CHO-K1 cells, Fluo-8 calcium fluorescence, primary screen (AID 624126)). Conditions: CHO-K1 hM4/Gqi5, Fluo-8 calcium fluorescence, ACh EC20; at 3 µM; active compounds read high; 0% = ACh EC20, 100% = maximal ACh.
Chain of Muscarinic acetylcholine receptor M4 (Homo sapiens) (P08173 whole entry, looked up): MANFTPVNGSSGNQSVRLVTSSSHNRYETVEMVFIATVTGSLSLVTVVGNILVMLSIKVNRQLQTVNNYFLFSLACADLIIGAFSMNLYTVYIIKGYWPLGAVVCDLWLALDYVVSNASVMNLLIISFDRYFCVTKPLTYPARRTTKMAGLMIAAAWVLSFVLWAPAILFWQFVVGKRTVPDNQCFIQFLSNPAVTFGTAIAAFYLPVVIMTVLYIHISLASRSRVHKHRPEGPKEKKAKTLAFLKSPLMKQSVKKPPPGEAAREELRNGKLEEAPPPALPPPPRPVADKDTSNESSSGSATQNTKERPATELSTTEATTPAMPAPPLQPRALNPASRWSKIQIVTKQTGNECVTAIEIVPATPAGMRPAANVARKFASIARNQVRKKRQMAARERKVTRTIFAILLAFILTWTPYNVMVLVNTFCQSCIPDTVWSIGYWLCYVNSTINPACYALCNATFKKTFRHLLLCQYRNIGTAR

Row | Structure (SMILES) | activation
1 | CCOC(=O)[C@]12CCCC=C1N(Cc1ccc3c(c1)OCO3)C(=O)[C@H](CC(=O)N1CCN(C(=O)c3ccco3)CC1)C2 | 13.2% (inactive)
2 | CCN(CC(=O)NCc1cccs1)C(=O)/C=C/c1ccc(C)cc1 | 23.5% (active)
3 | COC(=O)CSc1nnc(NC(=O)CCc2ccccc2)s1 | 19.8% (active)
4 | CCN(CC)S(=O)(=O)c1ccc(NC(=O)c2cccnc2Cl)c(NC(=O)c2cccnc2Cl)c1 | 2.53% (inactive)
5 | Cc1cc(C)c(OCCN2CC(C)OC(C)C2)c(Br)c1 (stereo unspecified) | 20.4% (active)
6 | O=C(Cn1nc(CNc2ccc(Cl)cc2)[n+]2c1CCCCC2)c1ccc(Cl)cc1 | -0.75% (inactive)
7 | CCOC(=O)c1c(CN(C)C)n(-c2ccccc2)c2cc(Br)c(O)cc12 | 1.89% (inactive)
8 | CCn1c(SC(C)C(=O)Nc2ccc(N3CCOCC3)cc2)nnc1-c1ccco1 (stereo unspecified) | 1.69% (inactive)
9 | O=C1CN(C(=O)COC(=O)C2CC(=O)N(Cc3ccco3)C2)c2ccccc2N1 (stereo unspecified) | 13.2% (inactive)
10 | C=CCC1(CC=C)CCCN1C(=O)CC1C(=O)NCCN1Cc1ccccc1OC (stereo unspecified) | 9.2% (inactive)
11 | COCc1c(C(=O)OCc2c(C)noc2C)oc2ccccc12 | -3.78% (inactive)
12 | COc1ccc(-n2c(SCC(=O)NCc3ccco3)nnc2-c2c[nH]c3ccccc23)cc1 | -1.54% (inactive)
13 | O=C1CSc2ccc(S(=O)(=O)NCc3ccccc3)cc2N1 | 0.62% (inactive)
14 | CCCCN1C(=O)C(CC(=O)NCc2cccs2)CC(C(=O)N2CCCCCC2)=C1C (stereo unspecified) | 0.62% (inactive)
15 | CC(C(=O)NCCc1ccc(S(N)(=O)=O)cc1)N1C(=O)CC(C)(C)Sc2ccccc21 (stereo unspecified) | -2.13% (inactive)
16 | Cc1ccc(C)c(NC(=O)NNC(=O)c2ccc3ccccc3c2O)c1 | 12.9% (inactive)
17 | O=C1CCCCC1Sc1ccc(Cl)cc1[N+](=O)[O-] (stereo unspecified) | -0.97% (inactive)
18 | CCOc1ccc(NC(=O)CSc2nc3ccccc3c(=O)n2Cc2cccs2)cc1 | -2.3% (inactive)
19 | CSc1nc(C)cc(SC(C(C)=O)C(=O)Nc2ccccc2)n1 (stereo unspecified) | 22.6% (active)
20 | Cn1c2ccccc2c(=O)c2c(=O)n(Cc3ccco3)c(COc3ccccc3)nc21 | 21.8% (active)
21 | CCOc1ccc(/C=C/C(=O)N(CC)CC(=O)NCc2cccs2)cc1OC | -5.1% (inactive)
22 | COc1ccc(NC(=O)C(C)SCc2ccccc2)cc1 (stereo unspecified) | 0.44% (inactive)
23 | CC(C#N)(NC(=O)CN1CCN(S(=O)(=O)c2cc(C(F)(F)F)ccc2Cl)CC1)C1CC1 (stereo unspecified) | 0.11% (inactive)

Row | Structure (SMILES) | activation
24 | Cn1c(SCC(=O)c2ccc(F)cc2)nnc1-c1ccccn1 | -3.85% (inactive)
25 | COC(=O)c1c(NC(=O)COc2ccc(Cl)cc2Cl)sc2c1CC(C)(C)NC2(C)C | 14.6% (inactive)
26 | CCn1cc(C(=O)NCCO)c(=O)c2cc(F)c(N3CCN(C)CC3)cc21 | -4.27% (inactive)
27 | O=C(O)CCn1cc(/C=C/C(=O)c2ccc(Cl)cc2)c(-c2cccc(Br)c2)n1 | -5.08% (inactive)
28 | Cc1ccccc1OCC(=O)N(Cc1cccc(F)c1)C1CCS(=O)(=O)C1 (stereo unspecified) | 0.66% (inactive)
29 | Cc1cnc(C(=O)N2CCCC(N3CCN(c4ccccc4F)CC3)C2)cn1 (stereo unspecified) | 6.32% (inactive)
30 | COc1ccc(N2CCN(C(c3cc4ccc(C)cc4[nH]c3=O)c3nnnn3C3CCCC3)CC2)cc1 (stereo unspecified) | -3.66% (inactive)
31 | CNCC(O)CN1CCN(c2ccccc2OC)CC1 (stereo unspecified) | 19.7% (active)
32 | CC(Nc1nc(C(F)(F)F)nc2ccccc12)c1cccs1 (stereo unspecified) | -11.8% (inactive)
33 | CC(C)(C)N1CC(c2nc3ccccc3n2Cc2ccc(F)cc2)CC1=O (stereo unspecified) | -1.38% (inactive)
34 | CN1CCN(S(=O)(=O)c2cccc(C(=O)Nc3cccc(S(N)(=O)=O)c3)c2)CC1 | -0.95% (inactive)
35 | N#CCSc1ccccc1NC(=O)CN1C(=O)NC(CCc2ccccc2)C1=O (stereo unspecified) | 1.07% (inactive)
36 | COc1ccc(CC(=O)N2N=C(C)CC2(O)C(F)(F)F)cc1 (stereo unspecified) | 24% (active)
37 | COc1cccc(CN(C)CC(=O)Nc2sc3c(c2C#N)CCC3)c1 | -0.97% (inactive)
38 | CC(=O)Oc1ccc(NC(=O)CCC2CCCCC2)c(C(=O)O)c1 | 4.74% (inactive)
39 | CC(=O)NC(NC(=S)Nc1c(C)n(C)n(-c2ccccc2)c1=O)C(Cl)(Cl)Cl (stereo unspecified) | -1.16% (inactive)
40 | Cc1nc(N)sc1-c1ccccc1 | 16.2% (active)
41 | COc1ccccc1N1CCN(Cc2ccc(OC)c3ccccc23)CC1 | -3.43% (inactive)
42 | COc1ccc(-c2ccc3c(c2)C2CC3CCN2CCC#N)cc1 (stereo unspecified) | -4.51% (inactive)
43 | O=C(C(NS(=O)(=O)c1cccc2nsnc12)c1ccccc1)N1CCN(c2ccccn2)CC1 (stereo unspecified) | -11.9% (inactive)
44 | NCC(=O)c1cccc2ccc[n+]([O-])c12 | 17.3% (active)
45 | Cn1c(CCN2CCN(c3ccccn3)CC2)nc2cc(NS(=O)(=O)c3ccc(F)cc3)ccc21 | -13.9% (inactive)
46 | Cc1sc2ncnc(N3CCC(C(=O)Nc4ccc(F)cc4Cl)CC3)c2c1C | 45% (active)

Row | Structure (SMILES) | activation
47 | Cc1csc(SCC(=O)N(c2ccccc2)C(C)C)n1 | 1.05% (inactive)
48 | CC(Sc1nnc2c(n1)C1CCC2(C)C1(C)C)C(=O)Nc1ccccc1 (stereo unspecified) | -0.53% (inactive)
49 | CCNC(=O)CCc1nc(-c2ccc(C(C)(C)C)cc2)no1 | 1.74% (inactive)
50 | COc1ccccc1N1CCN(Cc2cc(OC)c3c(c2)OCO3)CC1 | -6.02% (inactive)
51 | CC(=O)c1c(OCC(=O)N(C)C2CCCCC2)ccc2c(C)cc(=O)oc12 | 21.7% (active)
52 | Cc1cccc(N(C)C(=O)c2cc(S(=O)(=O)N3CCCCC3)c[nH]2)c1 | -3.91% (inactive)
53 | COC(=O)[C@]12CCCCC=C1N(Cc1ccc3c(c1)OCO3)C(=O)[C@H](CC(=O)NCc1cccs1)C2 | -4.76% (inactive)
54 | O=C(OC12CC3CC(CC(C3)C1)C2)c1ccc(NCc2cc(O)ccc2O)cc1 | 15.5% (active)
55 | COc1ccc(NC(=O)CCn2ccnc2)c(OC)c1 | -8.61% (inactive)
56 | O=C(c1[nH]ncc1-c1ccc(Cl)cc1)C1CO1 (stereo unspecified) | -6.34% (inactive)
57 | COc1cc2c(cc1OC)CN(C(C)C(=O)Nc1cccc(S(=O)(=O)N3CCOCC3)c1)CC2 (stereo unspecified) | 1.73% (inactive)
58 | C/C(=N\NC(=O)c1cccc([N+](=O)[O-])c1)c1cccnc1 | 1.53% (inactive)
59 | COCCn1c(SCC(=O)Nc2ccc3c(c2)CCC3)nc2ccccc2c1=O | -0.72% (inactive)
60 | O=C(NCc1ccc2c(c1)OCO2)c1c(-c2ccsc2)sc2ccccc12 | -3.52% (inactive)
61 | O=C(NCc1ccncc1)NC12CC3CC(CC(C3)C1)C2 | 21.2% (active)
62 | CC(C)NC(=O)C(=O)N/N=C/c1ccco1 | 23.7% (active)
63 | Cn1c(-c2ccc(C(=O)c3ccccc3)s2)nc2ccccc21 | 0.98% (inactive)
64 | CCOc1ccc(NS(=O)(=O)c2ccc(C(=O)NCC3CCCO3)cc2)cc1 (stereo unspecified) | -2.16% (inactive)
65 | COc1ccc(OC)c(S(=O)(=O)N2CCCC(C(=O)N3CCC(C(N)=O)CC3)C2)c1 (stereo unspecified) | 6.48% (inactive)
66 | CCc1nnc(NS(=O)(=O)c2ccc(NC(=S)NC(=O)/C=C/c3cccs3)cc2)s1 | -0.35% (inactive)
67 | CCN1CCC2(CCN(Cc3cn[nH]c3-c3ccc(OC)c(F)c3)C2)C1 (stereo unspecified) | 16.5% (inactive)
68 | CC(C)Oc1ccc(C(=O)Nc2cc(=O)n(C)c(=O)n2C)cc1 | 5.54% (inactive)
69 | Cc1nc2sc(C(=O)c3ccccc3)c(N)c2c2c1CCCC2 | 63% (active)

Row | Structure (SMILES) | activation
70 | COc1ccc(CCNC(=O)COC(=O)c2ccc[nH]c2=O)cc1 | 11.3% (inactive)
71 | O=C(CCS(=O)(=O)c1ccccc1)NC1CCCC1 | 2.49% (inactive)
72 | Cc1cc(C)cc(N)c1 | -1.71% (inactive)
73 | CCOc1ccccc1C1NC(=O)NC(C)=C1C(=O)OCc1ccco1 (stereo unspecified) | -5.48% (inactive)
74 | CCc1cccc(NC(=O)COC(=O)c2cc(=O)c3ccccc3o2)c1 | 10.9% (inactive)
75 | O=C1CN(C(=O)CN2C(=O)NC3(CCCCC3)C2=O)c2ccccc2N1 | 3.42% (inactive)
76 | COC(=O)c1ccc(CNC(=O)C2CCC(=O)N(Cc3cccc(F)c3)C2)cc1 (stereo unspecified) | 2.75% (inactive)
77 | N/C(=N\OC(=O)CCc1ccccc1)c1ccc(Cl)cc1 | 12.9% (inactive)
78 | c1ccc2c(c1)OCC(c1nn3cnnc3s1)O2 (stereo unspecified) | 13.1% (inactive)
79 | Cc1cc2c(cc1C)[n+](C)cn2CC(O)COCC1CC=CCC1 (stereo unspecified) | 4.04% (inactive)
80 | CCc1ccccc1NC(=O)CCOc1ccccc1 | -7.57% (inactive)
81 | Cc1cccc(N(C(=O)c2ccc(CN3CCOCC3)o2)C(C(=O)NC2CCCCC2)c2ccc(F)cc2)c1 (stereo unspecified) | 15.7% (active)
82 | CCOc1cc(C)c(Cl)cc1S(=O)(=O)n1nnc2ccccc21 | 6.7% (inactive)
83 | CCN(CC)c1ccc(C(=O)OCC(=O)c2ccco2)cc1 | -1.72% (inactive)
84 | CCOC(=O)C1=C(c2ccccc2)O/C(=C(/C(=O)OC)C(F)(F)F)S1 | -8.8% (inactive)
85 | CCOc1ccc(-n2c(SCC(=O)Nc3cc(C(=O)O)ccc3Cl)nc3ccccc3c2=O)cc1 | 17.1% (active)
86 | Cc1nc(CN2CCN(C(=O)CCc3nnc(Cc4c[nH]c5ccccc45)o3)CC2)cs1 | -5.85% (inactive)
87 | COc1ccc(CSc2nnnn2-c2ccc(O)cc2)cc1F | -3.48% (inactive)
88 | Cc1ccccc1CCNC(=O)C1CCC(=O)N(Cc2ccc(Cl)cc2)C1 (stereo unspecified) | -4.94% (inactive)
89 | CCOC(=O)c1c(NC(=O)C2CC=CCC2C(=O)O)sc(C)c1CC (stereo unspecified) | 0.65% (inactive)
90 | O=C(c1ccc(S(=O)(=O)NCc2ccco2)cc1)N1CCN(c2ccccc2)CC1 | 18.3% (inactive)
91 | Cc1ccc(C2=CSC3=NS(=O)(=O)CCN23)cc1C | 5.85% (inactive)
